This note sets out measurements from PubChem BioAssay (NCI).

Molecules are shown by their SMILES. This is part of a sample that, as a whole, favours compounds with a hit. Of some 83,000 tested, about 20% had one in any assay.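 Results are percent growth after 48 hours of single-concentration exposure. 100 means growth as in untreated cells, lower positive values show inhibition; negative values down to -100 show cell death.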 Values without a mark were called inactive. Calls of active or inactive are those of the source. The calls were made as follows: active = growth percent below 10; inactive = the rest.

Among the test systems are HCT-15 colon; HT29 colon; U251 CNS; PC-3 prostate; SK-MEL-5 melanoma; UACC-62 melanoma; LOX IMVI melanoma; SK-MEL-28 melanoma; SK-MEL-2 melanoma; EKVX NSCLC; SN12C renal; UO-31 renal; TK-10 renal; ACHN renal; CAKI-1 renal; A498 renal; CCRF-CEM leukemia; MOLT-4 leukemia; SNB-19 CNS.
What all share (test): NCI-60 one-dose screen, 48 h (100 = growth as untreated, 0 = no growth, -100 = all killed)
Conditions in all cases: 10 µM unless noted

Turning to `O=C(/C=C/c1ccccc1)c1ccc(-n2cc(CN3CCN(c4cc5c(cc4F)c(=O)c(C(=O)O)cn5C4CC4)CC3)nn2)cc1`, the growth with HCT-15 colon is 91.6%; with HT29 colon, 79.2%; in the assay with U251 CNS, 42.2%; in the assay on PC-3 prostate, 79.3%; with SK-MEL-5 melanoma it was 77.6%; in the assay with UACC-62 melanoma, 73.8%. Besides, the growth is 36.2% in the assay on LOX IMVI melanoma; 88.2% with SK-MEL-28 melanoma; 96.8% with SK-MEL-2 melanoma; 94% in the assay with EKVX NSCLC; 45.8% in the assay with SN12C renal; 62.5% with UO-31 renal. For the same compound, the growth is 83.3% in the assay on TK-10 renal; 93.5% in the assay on ACHN renal; 61.4% in the assay on CAKI-1 renal; 52.2% in the assay with A498 renal; 64.9% with CCRF-CEM leukemia; 84.1% with MOLT-4 leukemia.
Turning to `CCCN(CCSSCCNc1nc(N(C)O)nc(N(C)O)n1)c1nc(N(C)O)nc(N(C)O)n1`, the growth in the assay on HCT-15 colon is 69.3%; in the assay on HT29 colon, 78.4%; with SNB-19 CNS, 44.7%; with U251 CNS it was 32.8%; with PC-3 prostate, 67.9%; in the assay on SK-MEL-5 melanoma, 80.9%. Further, the growth with UACC-62 melanoma was 81.3%; in the assay with LOX IMVI melanoma it was 70.7%; in the assay with SK-MEL-28 melanoma, 67.1%; in the assay on SK-MEL-2 melanoma, 69.8%; in the assay on EKVX NSCLC it was 54.3%; with SN12C renal, 69.7%. Further, the growth was 52.3% in the assay with UO-31 renal; 71% in the assay on TK-10 renal; 45.3% in the assay on ACHN renal; 31.9% with CAKI-1 renal; 64.4% in the assay with A498 renal; 9.07% (active) in the assay on CCRF-CEM leukemia. The growth in the assay with MOLT-4 leukemia was 47.3%.
`O=C1C=C(SCCO)C(=O)c2ccccc21`: the growth in the assay on HCT-15 colon is -68.5% (active); in the assay with HT29 colon, 95.7%; with SNB-19 CNS it was 15%; in the assay on U251 CNS, -37.2% (active); with PC-3 prostate, 62.3%; in the assay on SK-MEL-5 melanoma, -98% (active). Besides, the growth in the assay with UACC-62 melanoma is 22.3%; with LOX IMVI melanoma, -57.5% (active); in the assay with SK-MEL-28 melanoma, 42.9%; in the assay with SK-MEL-2 melanoma it was 28.4%; in the assay with EKVX NSCLC it was 53.5%; in the assay with SN12C renal, -87.1% (active). The growth in the assay with UO-31 renal is -37.4% (active); with TK-10 renal, 95.9%; in the assay on ACHN renal, -74% (active); in the assay with CAKI-1 renal it was 47.5%; in the assay with A498 renal, 113%; in the assay with CCRF-CEM leukemia, -14.4% (active). Besides, in the assay on MOLT-4 leukemia, the growth is 2.43% (active).
In the case of `O=S(O)c1cc(Cl)cc(Cl)c1OCc1ccccc1`, the growth in the assay on HCT-15 colon is 112%; with HT29 colon it was 104%; in the assay with SNB-19 CNS, 102%; in the assay with U251 CNS, 93.7%; in the assay on PC-3 prostate, 84.5%; in the assay on SK-MEL-5 melanoma, 96.3%. Besides, the growth in the assay on UACC-62 melanoma is 107%; with LOX IMVI melanoma, 108%; in the assay with SK-MEL-28 melanoma, 105%; in the assay with SK-MEL-2 melanoma it was 105%; in the assay with EKVX NSCLC, 99.1%; with SN12C renal, 98.4%. For the same compound, the growth in the assay on UO-31 renal was 90.3%; in the assay on TK-10 renal, 101%; in the assay on ACHN renal, 110%; with CAKI-1 renal it was 99%; with A498 renal, 80%; in the assay with CCRF-CEM leukemia it was 102%. Further, the growth with MOLT-4 leukemia is 101%.
`CCOC(=O)NCCCC(=O)NCCc1ccccc1`: the growth with HCT-15 colon is 118%; in the assay with HT29 colon, 110%; in the assay with SNB-19 CNS, 108%; in the assay on U251 CNS, 99.6%; in the assay on PC-3 prostate, 99.5%; in the assay with SK-MEL-5 melanoma, 99.8%. Moreover, the growth in the assay with UACC-62 melanoma was 107%; with LOX IMVI melanoma, 94.2%; in the assay on SK-MEL-28 melanoma, 114%; with SK-MEL-2 melanoma, 110%; with EKVX NSCLC, 112%; with UO-31 renal it was 90.3%. Also, the growth in the assay with TK-10 renal was 104%; in the assay on ACHN renal it was 111%; in the assay on CAKI-1 renal it was 99.5%; in the assay on A498 renal, 106%; in the assay on CCRF-CEM leukemia, 108%; with MOLT-4 leukemia, 101%.
For the compound `Cc1cc(C(=O)CCCC(=O)c2cc(C)c(O)c(C)c2)cc(C)c1O`, the growth in the assay on HCT-15 colon is 79.2%; in the assay on HT29 colon, 92.3%; with U251 CNS, 89.6%; with PC-3 prostate it was 84.1%; in the assay on SK-MEL-5 melanoma it was 29.2%; in the assay on UACC-62 melanoma it was 96.8%. Further, the growth is 87.2% in the assay with LOX IMVI melanoma; 105% in the assay with SK-MEL-28 melanoma; 101% in the assay with SK-MEL-2 melanoma; 111% in the assay with EKVX NSCLC; 97.8% in the assay with SN12C renal; 83.6% in the assay on UO-31 renal. Moreover, the growth in the assay on TK-10 renal is 105%; with ACHN renal, 91%; in the assay with CAKI-1 renal it was 93.5%; in the assay with A498 renal, 91.9%; with CCRF-CEM leukemia, 96.6%; with MOLT-4 leukemia, 106%.
In the case of `O=c1oc2ccccc2cc1-c1nn(-c2ccccc2)cc1-c1nn[nH]n1`, the growth is 100% in the assay with HCT-15 colon; 104% with HT29 colon; 98% in the assay with SNB-19 CNS; 104% with U251 CNS; 91.5% in the assay with PC-3 prostate; 102% in the assay with SK-MEL-5 melanoma. The growth was 93.3% with UACC-62 melanoma; 89% in the assay with LOX IMVI melanoma; 107% with SK-MEL-28 melanoma; 104% with SK-MEL-2 melanoma; 99.4% in the assay on EKVX NSCLC; 96.2% in the assay on SN12C renal. Further, the growth was 78.4% with UO-31 renal; 101% in the assay with TK-10 renal; 99.9% in the assay on ACHN renal; 87.6% in the assay with CAKI-1 renal; 95.1% with A498 renal; 104% in the assay with CCRF-CEM leukemia. Also, in the assay with MOLT-4 leukemia, the growth is 99%.
On to `CCN(CC)C(=O)CC1=C(C)/C(=C/c2[nH]c(-c3ccc[nH]3)cc2OC)N=C1C`, for which the growth with HCT-15 colon is 1.25% (active); in the assay on HT29 colon, 12.4%; in the assay with SNB-19 CNS, 42.4%; in the assay on U251 CNS, 23.9%; in the assay with PC-3 prostate, 3.87% (active); with SK-MEL-5 melanoma it was -59.3% (active). In addition, the growth in the assay on UACC-62 melanoma was -51.8% (active); in the assay on LOX IMVI melanoma, -58.8% (active); with SK-MEL-28 melanoma, 25.6%; in the assay on SK-MEL-2 melanoma, -36.1% (active); in the assay with EKVX NSCLC, 32.7%; in the assay on SN12C renal, 29.1%. Besides, the growth in the assay with UO-31 renal was -59.3% (active); with TK-10 renal, 28.2%; with ACHN renal, 1.61% (active); in the assay with CAKI-1 renal, -8.05% (active); with A498 renal, -8.32% (active); with CCRF-CEM leukemia, 25.8%. The growth with MOLT-4 leukemia was 12.4%.
